This note sets out measurements from PubChem BioAssay.

The source made the active and inactive calls. No rule for the calls is given here.

A short description of this test: kinase inhibitors against Plasmodium liver-stage infection, cell-based, known kinase inhibitor set, luminescence, hepatoma host viability (AID 624392).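 Also: infected cells incubated roughly two days before readout.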 Particulars: Plasmodium liver stage in hepatoma cells, luciferase luminescence, concentration not given here; liver cell % of control: measured here: host liver cell viability; parasite % of control: stronger effect = lower value.
Consider `CC(C)n1cnc2c(Nc3cccc(Cl)c3)nc(N(CCO)CCCO)nc21`, for which the parasite % of control is 381% (inactive) and the liver cell % of control amounted to 81.2%.

As for `C=CC(=O)Nc1cccc(Oc2ccnc(Nc3ccc(N4CCN(C)CC4)cc3)n2)c1`, the liver cell % of control worked out at 106% and the parasite % of control is 162% (inactive).

`O=C(Nc1cccc(-c2csc(Nc3ccc(Cl)cc3)n2)c1)c1cccc(C(F)(F)F)c1`: the liver cell % of control is 97.6% and the parasite % of control was 115% (inactive).

Turning to `CN(C)C1=NC(=O)C(=Cc2ccc(-c3ccc(S(N)(=O)=O)cc3)o2)S1`, the parasite % of control is 84.6% (inactive) and the liver cell % of control is 99.8%.

In the case of `CCN1C(=O)CC(c2ccccc2)N(C2CCCC2)c2nc(Nc3ccc(C(=O)NC4CCN(C)CC4)cc3OC)ncc21` (stereo unspecified), the parasite % of control is 83.8% (inactive) and the liver cell % of control amounted to 94.4%.

`COc1ccc(-c2cc(C(=O)Nc3cc(OC)cc(C(=O)Nc4cccc(C(F)(F)F)c4)c3)[nH]n2)cc1`: the liver cell % of control is 93.9% and the parasite % of control is 36.9% (inactive).

On to `Cc1cn(-c2cc(C(=O)Nc3ccc(C)c(NC(=O)N4CCNC4=O)c3)cc(C(F)(F)F)c2)cn1`, for which the parasite % of control was 72.3% (inactive) and the liver cell % of control is 98.1%.

Regarding `CCN1CCN(Cc2ccc(NC(=O)c3ccc(C)c(NC(=O)C(=O)c4c[nH]c5ccccc45)c3)cc2C(F)(F)F)CC1`, the liver cell % of control turned out to be 69.8% and the parasite % of control is 99.9% (inactive).
